# In ChEMBL document CHEMBL3988442, “University of Dundee, Small-Polar-MMV Screening Library” (2021):
# For some of these results: Entries with a potency or affinity are not part of this list.
# Legend:
# Parameters in all cases: scale not given: direction of the effect not stated beside the values
# [1] = target: Protein translocase subunit SecA (Escherichia coli (strain K12)) (UniProt P10408); assay: Assay to Identify E. coli SecA ATPase Inhibitors; assay type: functional; conditions: 30 µM
# [2] = target: T1, Ubiquitin-activating enzyme e1, putative (Leishmania donovani (strain BPK282A1)) (UniProt E9BSI1); assay: Leishmania donovani Ubiquitin Activating Enzyme (LdE1); assay type: functional; conditions: 30 µM
# T1 sequence (whole entry): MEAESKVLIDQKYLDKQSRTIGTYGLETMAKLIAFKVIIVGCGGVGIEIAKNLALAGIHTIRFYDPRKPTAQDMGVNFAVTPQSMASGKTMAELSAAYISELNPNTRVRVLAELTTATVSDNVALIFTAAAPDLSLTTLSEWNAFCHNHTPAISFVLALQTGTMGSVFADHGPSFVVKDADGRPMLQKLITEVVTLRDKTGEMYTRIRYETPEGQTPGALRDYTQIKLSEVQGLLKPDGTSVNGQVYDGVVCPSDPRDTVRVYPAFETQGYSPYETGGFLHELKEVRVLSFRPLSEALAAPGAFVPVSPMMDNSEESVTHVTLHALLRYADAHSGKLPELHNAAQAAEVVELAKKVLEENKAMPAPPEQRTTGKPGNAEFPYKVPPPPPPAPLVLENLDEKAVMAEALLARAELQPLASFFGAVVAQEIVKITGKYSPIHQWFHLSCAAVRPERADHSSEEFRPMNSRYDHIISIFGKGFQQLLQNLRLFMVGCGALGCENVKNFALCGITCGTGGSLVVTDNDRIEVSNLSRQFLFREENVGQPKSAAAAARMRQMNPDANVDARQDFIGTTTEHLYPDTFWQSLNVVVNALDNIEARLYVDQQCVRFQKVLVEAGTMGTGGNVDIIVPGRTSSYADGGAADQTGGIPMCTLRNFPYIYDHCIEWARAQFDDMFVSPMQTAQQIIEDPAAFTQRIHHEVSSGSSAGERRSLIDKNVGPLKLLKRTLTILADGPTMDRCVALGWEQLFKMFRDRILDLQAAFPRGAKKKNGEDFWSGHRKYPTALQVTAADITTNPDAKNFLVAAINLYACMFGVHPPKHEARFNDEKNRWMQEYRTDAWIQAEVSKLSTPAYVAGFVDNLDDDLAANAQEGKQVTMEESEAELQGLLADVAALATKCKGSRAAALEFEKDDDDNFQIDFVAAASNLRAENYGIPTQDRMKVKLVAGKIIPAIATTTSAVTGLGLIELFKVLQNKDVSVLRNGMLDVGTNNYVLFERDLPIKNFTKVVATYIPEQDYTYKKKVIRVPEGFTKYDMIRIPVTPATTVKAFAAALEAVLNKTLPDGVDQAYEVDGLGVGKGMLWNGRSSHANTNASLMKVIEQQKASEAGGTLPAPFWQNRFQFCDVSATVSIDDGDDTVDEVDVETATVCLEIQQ
# [3] = target: Sialic acid-binding Ig-like lectin 9 (Homo sapiens) (UniProt Q9Y336); assay: Hs-Siglec9 ALPHAscreen SOP 20170721; conditions: 10 µM
# Trypanosoma cruzi = assay: Trypanosoma cruzi phosphomannomutase and mannose-1-phosphate guanylyltransferase assay; assay type: functional; conditions: 10 µM
# [4] = target: T2, Arginase-2, mitochondrial (Homo sapiens) (UniProt P78540); assay: in vitro enzyme assay to detect the production of urea directly proportional to the activity of Arginase II; assay type: functional; conditions: 33.3 µM; also: in the data most compounds retested in dose-response had high values
# T2 sequence (whole entry): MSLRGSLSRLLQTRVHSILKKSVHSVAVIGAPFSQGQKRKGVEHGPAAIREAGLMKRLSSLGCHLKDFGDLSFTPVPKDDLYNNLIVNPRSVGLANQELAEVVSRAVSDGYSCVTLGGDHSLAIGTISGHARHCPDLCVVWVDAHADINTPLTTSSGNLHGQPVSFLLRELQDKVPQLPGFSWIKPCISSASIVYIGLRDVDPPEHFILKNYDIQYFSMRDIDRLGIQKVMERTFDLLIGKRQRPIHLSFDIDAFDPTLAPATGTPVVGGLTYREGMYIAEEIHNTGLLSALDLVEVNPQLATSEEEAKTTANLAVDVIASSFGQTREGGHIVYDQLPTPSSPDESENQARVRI
# [5] = target: T3, Proteasome subunit beta (Trypanosoma cruzi) (UniProt O96673); assay: Trypanosoma cruzi proteasome chymotrypsin-like activity (TcProtChymo) assay.; also: in the data most compounds retested in dose-response had high values; assay type: functional; conditions: 9.37 µM
# T3 sequence (whole entry): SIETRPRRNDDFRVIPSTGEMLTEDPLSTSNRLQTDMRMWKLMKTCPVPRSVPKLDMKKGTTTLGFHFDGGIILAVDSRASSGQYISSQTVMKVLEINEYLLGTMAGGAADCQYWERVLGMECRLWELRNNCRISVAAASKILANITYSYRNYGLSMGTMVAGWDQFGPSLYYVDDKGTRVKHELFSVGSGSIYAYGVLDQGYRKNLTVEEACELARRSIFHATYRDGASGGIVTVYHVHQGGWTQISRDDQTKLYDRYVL
# Homo sapiens = species on record: Homo sapiens; assay: To identify inhibition of the IFN signalling (Jak-Stat) pathway via expression of an eGFP reporter gene under the control of an IFN-stimulated response element (ISRE) containing MxA promoter.; assay type: functional; conditions: 30 µM
# [6] = target: T4, Tyrosyl-tRNA synthetase, putative (Trypanosoma cruzi (strain CL Brener)) (UniProt Q4DSP6); assay: Trypanosoma cruzi tyrosyl tRNA synthetase (TcYRS) _High Tyrosine SOP; assay type: functional; conditions: 30 µM; also: in the data most compounds retested in dose-response had high values
# T4 sequence (whole entry): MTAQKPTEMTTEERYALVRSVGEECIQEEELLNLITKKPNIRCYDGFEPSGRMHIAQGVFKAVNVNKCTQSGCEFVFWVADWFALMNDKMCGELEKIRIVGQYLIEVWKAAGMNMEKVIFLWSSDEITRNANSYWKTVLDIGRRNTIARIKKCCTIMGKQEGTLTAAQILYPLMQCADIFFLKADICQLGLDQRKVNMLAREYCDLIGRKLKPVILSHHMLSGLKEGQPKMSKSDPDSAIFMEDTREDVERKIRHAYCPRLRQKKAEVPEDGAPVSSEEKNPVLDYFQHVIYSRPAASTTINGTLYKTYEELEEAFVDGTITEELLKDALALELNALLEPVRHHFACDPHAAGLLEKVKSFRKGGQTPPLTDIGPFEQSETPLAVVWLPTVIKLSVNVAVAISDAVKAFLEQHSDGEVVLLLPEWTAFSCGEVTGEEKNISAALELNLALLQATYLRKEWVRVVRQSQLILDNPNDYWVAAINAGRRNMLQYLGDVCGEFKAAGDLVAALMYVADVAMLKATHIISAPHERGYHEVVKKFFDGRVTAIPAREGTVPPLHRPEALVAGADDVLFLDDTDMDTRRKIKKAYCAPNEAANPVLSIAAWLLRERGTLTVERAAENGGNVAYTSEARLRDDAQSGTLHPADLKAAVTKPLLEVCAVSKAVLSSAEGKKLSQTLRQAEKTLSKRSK
# [7] = target: T4, Tyrosyl-tRNA synthetase, putative (Trypanosoma cruzi (strain CL Brener)); assay: Trypanosoma cruzi tyrosyl tRNA synthetase (TcYRS) SOP; assay type: functional; conditions: 30 µM
# [8] = target: Chromo domain-containing protein 1 (Saccharomyces cerevisiae (strain ATCC 204508 / S288c) (Baker's yeast)) (UniProt P32657); assay: ScCHD-1 Enzyme Inhibition Assay; assay type: functional; conditions: 30 µM; also: in the data most compounds retested in dose-response had high values
# [9] = target: AMP-activated protein kinase, AMPK (Homo sapiens) (UniProt P54646+O43741+P54619+Q9UGJ0+Q9Y478+Q13131+Q9UGI9); assay: AMP-dependent Kinase enzyme assay. An in vitro enzyme assay that detects ADP turnover that is directly proportional to AMPK activity. This uses naive AMPK that is activated during the assay with MK-8722; assay type: functional; conditions: 30 µM
# Sequence of Sialic acid-binding Ig-like lectin 9 (Homo sapiens) (Q9Y336 whole entry): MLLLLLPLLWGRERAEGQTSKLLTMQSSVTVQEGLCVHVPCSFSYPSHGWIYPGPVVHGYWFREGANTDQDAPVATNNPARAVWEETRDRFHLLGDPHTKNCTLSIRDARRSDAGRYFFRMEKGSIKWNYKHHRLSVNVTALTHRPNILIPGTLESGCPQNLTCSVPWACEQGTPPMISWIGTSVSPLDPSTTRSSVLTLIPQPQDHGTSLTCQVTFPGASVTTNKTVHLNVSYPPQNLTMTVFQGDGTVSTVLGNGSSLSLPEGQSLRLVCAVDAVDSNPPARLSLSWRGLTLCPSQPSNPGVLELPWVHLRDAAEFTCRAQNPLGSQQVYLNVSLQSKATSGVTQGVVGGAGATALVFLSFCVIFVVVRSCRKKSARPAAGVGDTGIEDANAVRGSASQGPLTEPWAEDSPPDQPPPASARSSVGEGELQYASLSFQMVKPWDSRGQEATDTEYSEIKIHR
# Sequence of Chromo domain-containing protein 1 (Saccharomyces cerevisiae (strain ATCC 204508 / S288c) (Baker's yeast)) (P32657 whole entry, the tested form may be a part): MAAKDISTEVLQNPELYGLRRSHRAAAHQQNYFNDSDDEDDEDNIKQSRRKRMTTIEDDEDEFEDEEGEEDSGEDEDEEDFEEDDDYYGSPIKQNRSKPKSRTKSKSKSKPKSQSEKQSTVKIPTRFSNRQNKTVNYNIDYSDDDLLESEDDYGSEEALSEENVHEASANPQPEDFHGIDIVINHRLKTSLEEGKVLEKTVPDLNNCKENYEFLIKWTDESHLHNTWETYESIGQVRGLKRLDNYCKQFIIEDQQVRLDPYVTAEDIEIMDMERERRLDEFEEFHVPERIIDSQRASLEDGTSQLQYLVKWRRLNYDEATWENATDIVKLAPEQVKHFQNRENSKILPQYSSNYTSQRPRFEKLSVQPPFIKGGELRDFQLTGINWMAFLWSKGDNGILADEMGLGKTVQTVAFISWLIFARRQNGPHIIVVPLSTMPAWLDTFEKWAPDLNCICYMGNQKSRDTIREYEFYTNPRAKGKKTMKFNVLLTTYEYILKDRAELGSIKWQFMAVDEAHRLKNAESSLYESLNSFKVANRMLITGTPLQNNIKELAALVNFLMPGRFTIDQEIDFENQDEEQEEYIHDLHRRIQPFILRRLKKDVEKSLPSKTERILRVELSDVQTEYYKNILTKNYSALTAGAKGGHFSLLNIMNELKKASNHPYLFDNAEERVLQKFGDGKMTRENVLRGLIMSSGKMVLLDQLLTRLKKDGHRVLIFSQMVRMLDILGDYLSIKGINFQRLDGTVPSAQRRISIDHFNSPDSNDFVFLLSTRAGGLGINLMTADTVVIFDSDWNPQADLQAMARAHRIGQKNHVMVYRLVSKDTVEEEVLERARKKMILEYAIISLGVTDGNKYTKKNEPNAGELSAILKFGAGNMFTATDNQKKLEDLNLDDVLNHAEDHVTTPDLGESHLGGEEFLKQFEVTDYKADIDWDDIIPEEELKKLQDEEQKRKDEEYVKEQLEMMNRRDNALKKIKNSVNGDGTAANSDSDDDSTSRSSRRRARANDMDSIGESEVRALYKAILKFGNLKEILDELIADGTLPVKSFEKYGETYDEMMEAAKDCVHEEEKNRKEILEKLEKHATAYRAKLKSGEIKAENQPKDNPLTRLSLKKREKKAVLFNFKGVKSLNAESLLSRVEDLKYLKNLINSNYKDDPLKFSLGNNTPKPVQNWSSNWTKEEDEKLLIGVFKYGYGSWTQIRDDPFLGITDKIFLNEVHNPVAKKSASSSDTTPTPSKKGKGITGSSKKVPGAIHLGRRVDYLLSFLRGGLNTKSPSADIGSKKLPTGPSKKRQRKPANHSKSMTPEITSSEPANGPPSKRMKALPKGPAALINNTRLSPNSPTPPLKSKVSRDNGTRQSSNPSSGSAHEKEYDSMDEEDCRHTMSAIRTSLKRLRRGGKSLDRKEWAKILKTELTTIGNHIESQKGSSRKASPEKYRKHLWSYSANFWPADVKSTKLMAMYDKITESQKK
# Sequence of Protein translocase subunit SecA (Escherichia coli (strain K12)) (P10408 whole entry): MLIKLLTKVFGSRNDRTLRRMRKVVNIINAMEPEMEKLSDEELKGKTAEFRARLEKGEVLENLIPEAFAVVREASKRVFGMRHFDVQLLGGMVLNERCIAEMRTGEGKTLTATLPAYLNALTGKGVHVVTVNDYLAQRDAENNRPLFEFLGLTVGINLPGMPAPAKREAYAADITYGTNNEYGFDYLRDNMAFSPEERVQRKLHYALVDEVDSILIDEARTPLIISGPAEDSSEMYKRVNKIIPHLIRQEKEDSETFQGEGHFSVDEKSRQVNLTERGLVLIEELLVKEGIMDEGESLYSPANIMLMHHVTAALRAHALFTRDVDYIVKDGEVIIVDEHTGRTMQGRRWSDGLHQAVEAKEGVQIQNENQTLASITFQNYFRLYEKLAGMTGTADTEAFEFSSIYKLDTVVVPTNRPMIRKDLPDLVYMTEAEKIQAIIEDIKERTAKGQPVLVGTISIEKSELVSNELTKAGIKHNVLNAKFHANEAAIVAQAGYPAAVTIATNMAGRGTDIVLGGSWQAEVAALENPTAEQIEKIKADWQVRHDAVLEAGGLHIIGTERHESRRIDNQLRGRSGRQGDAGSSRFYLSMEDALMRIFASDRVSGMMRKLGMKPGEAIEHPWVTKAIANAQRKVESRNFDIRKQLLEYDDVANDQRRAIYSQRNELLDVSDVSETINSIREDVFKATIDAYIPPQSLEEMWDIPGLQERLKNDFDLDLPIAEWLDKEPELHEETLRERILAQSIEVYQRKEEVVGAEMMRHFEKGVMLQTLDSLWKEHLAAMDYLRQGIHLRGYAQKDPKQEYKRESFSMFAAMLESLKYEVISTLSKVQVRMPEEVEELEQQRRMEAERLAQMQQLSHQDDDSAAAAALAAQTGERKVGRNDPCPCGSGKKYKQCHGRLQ
smiles,measurement,setting,value
Fc1cccc(-c2nc(CN3CCn4c(nnc4C4CC4)C3)co2)c1,Percent Effect,[1],2.37%
same,Percent Effect,[2],0%
same,Percent Effect,[3],-4.75%
same,Percent Effect,Trypanosoma cruzi,-5.42%
same,Percent Effect,[4],1.33%
same,Percent Effect,[5],8.4%
same,Percent Effect,Homo sapiens,19%
same,Percent Effect,[6],0.526%
same,Percent Effect,[7],7.69%
same,Percent Effect,[8],-19%
O=C(N1CCC(Nc2cccnn2)CC1)C1(c2ccc(F)cc2)CC1,Percent Effect,[1],-2.8%
same,Percent Effect,[2],7.79%
same,Percent Effect,[3],9.36%
same,Percent Effect,Trypanosoma cruzi,-1.68%
same,Percent Effect,[4],-2.25%
same,Percent Effect,[5],1.4%
same,Percent Effect,Homo sapiens,10.5%
same,Percent Effect,[6],4.9%
same,Percent Effect,[7],9.41%
same,Percent Effect,[8],-1.2%
CC(C)CNC(=O)c1sccc1-n1cnnn1,Percent Effect,[9],10.8%
CCc1ccccc1OCCN(C)C(=O)CCN1CCCCO1,Percent Effect,[9],0.981%
O=C(NCCC1=CCCCC1)C1CCCN(c2ccc3nncn3n2)C1 (stereo unspecified),Percent Effect,[1],-2.76%
same,Percent Effect,[2],8.11%
same,Percent Effect,[3],3.56%
same,Percent Effect,Trypanosoma cruzi,-0.291%
same,Percent Effect,[4],-9.44%
same,Percent Effect,[5],13.5%
same,Percent Effect,Homo sapiens,-5.74%
same,Percent Effect,[6],3.72%
same,Percent Effect,[7],12.2%
same,Percent Effect,[8],-1.71%
COc1ccc(C2CCN(CCCC#N)CC2)cc1,Percent Effect,[9],3.86%
CN(C)c1nc2c(c(=O)[nH]1)Cc1ccccc1OC2,Percent Effect,[9],2.09%
CC(C)Oc1cc(N2CCN(Cc3ccsc3)C(CCO)C2)nc(N)n1 (stereo unspecified),Percent Effect,[9],-13.7%
Cc1ncsc1CCN(C)C(=O)c1ccc(CN2CCCCC2)cc1,Percent Effect,[9],5.27%
CN1CSC[C@H]1C(=O)N1CCC(Cc2ccccc2F)CC1,Percent Effect,[9],0.306%
Cc1nc2n(n1)CC(NCc1c(Cl)ccc3cccnc13)CC2 (stereo unspecified),Percent Effect,[9],11.7%
COC(=O)CSCc1noc(-c2ccc(Cl)cc2)n1,Percent Effect,[9],-9.28%
CCc1ccc2nc(C)cc(C(=O)NC3CCCCNC3=O)c2c1 (stereo unspecified),Percent Effect,[9],-6.44%
CC(NC(=O)N1CCC1)c1ccc(S(C)(=O)=O)cc1 (stereo unspecified),Percent Effect,[9],4.53%
Cc1n[nH]c(C)c1CCC(=O)N1CCc2c(nc[nH]c2=O)C1,Percent Effect,[9],-0.287%
Cc1cc(N2CCC(O)(C(=O)O)CC2)nc2ccccc12,Percent Effect,[9],3.47%
CC(CN1CCOC1=O)NC(=O)c1ccccc1Oc1ccccc1 (stereo unspecified),Percent Effect,[9],8.72%
Cc1nn(CC(=O)NCC2(C(N)=O)CCOCC2)c(C)c1Cl,Percent Effect,[9],2.14%
Cc1ccc(CNc2cc3c(cc2Cl)NC(=O)CO3)cc1C,Percent Effect,[9],-0.667%
Cn1cncc1C(=O)N1CCCC(c2ccn[nH]2)C1 (stereo unspecified),Percent Effect,[9],-5.31%
CCc1nc(NC(=O)Cc2csc(-c3nnc[nH]3)n2)sc1C,Percent Effect,[9],3.13%
Cc1ccc(N2CCCN(C(=O)CCCn3ccnc3C)CC2)nn1,Percent Effect,[9],-0.453%
CC(NC(=O)C1CCCCC1)c1cc(O)nc(-c2cccnc2)n1 (stereo unspecified),Percent Effect,[9],5.58%
COc1ncnc(N)c1CNCc1ccccc1-n1cccn1,Percent Effect,[9],-8.85%
O=C(CC1CCCC1)NCCS(=O)(=O)N1CCN(c2ccccn2)CC1,Percent Effect,[9],-2.11%
CC(C)C(CCO)NC(=O)Nc1ccc(-c2csnn2)cc1 (stereo unspecified),Percent Effect,[9],13.2%
COc1cccc(-c2ncc(CN3CC[C@H](CO)[C@@H](O)C3)s2)c1,Percent Effect,[9],-0.478%
N#Cc1ccc(CNCCc2cc(F)cc3c2OCOC3)cc1,Percent Effect,[9],4.17%
CSCCC(NC(=O)c1ccccc1)C(=O)N(C)Cc1ccsc1 (stereo unspecified),Percent Effect,[9],-4.15%
Cc1cc(=O)n2nc(Oc3cccc(C(N)=O)c3)sc2n1,Percent Effect,[9],-11.1%
COc1cnc(N2CCN(C)CC2)nc1-c1ccnn1C,Percent Effect,[9],0.474%
Cc1ncc(CNC(=O)NCc2c(F)cccc2OC(F)F)s1,Percent Effect,[9],6.42%
Cc1cc(C(=O)N2CCCC(c3ccc(C(=O)O)cc3)C2)c(C)o1 (stereo unspecified),Percent Effect,[9],4.65%
CCc1csc(NC(=O)Nc2c(C)n[nH]c2C)n1,Percent Effect,[9],-1.09%
